Laboratory results: PubChem BioAssay AID1850 (Southern Research Specialized Biocontainment Screening …, 2009)
The campaign covered roughly 310,000 compounds. About 1,000 (0.32%) were called active. Not all results are given here. Measured potencies and affinities stand elsewhere. A number with no mark means an inactive call. The rule behind the calls is not given here.

experiment: PhoP regulon inhibitors, Salmonella typhi PhoP promoter GFP reporter, confirmatory (AID 1850); settings: fluorescence, 4 h, at 50 µM, active compounds read high;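 note: 0% = induced wells with vehicle and 100% = uninduced wells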

Row | SMILES | inhibition
1 | Clc1ccc(C[n+]2cc(-c3ccccc3)n3c2CCC3)cc1Cl | -4.76%
2 | Clc1ccc(-c2c[n+](Cc3ccc(Br)cc3)c3n2CCCCC3)cc1 | 4.54%
3 | Cc1ccc(-c2c[n+](Cc3cccc(Cl)c3)c3n2CCC3)cc1 | 9.09%
4 | Cc1ccc(C[n+]2cc(-c3ccc(Cl)cc3)n3c2CCC3)cc1 | 8.21%
5 | COc1ccc(NC(=S)NC(C)C(c2ccccc2)N2CCOCC2)cc1 (configuration not stated) | -8.71%
6 | O=C(CNC(=O)Cc1ccc(Cl)cc1)NCC(=O)N1CCCCC1 | -7.52%
7 | CC(=O)Nc1c(S(=O)(=O)c2ccccc2)c2nc3ccccc3nc2n1Cc1ccccc1 | -2.36%
8 | CCOC(=O)c1c(NS(=O)(=O)c2ccccc2)n(CCCOC)c2nc3ccccc3nc12 | -3.68%
9 | CCCCn1c(N)c(S(=O)(=O)c2ccc(C)cc2)c2nc3ccccc3nc21 | -6.91%
10 | CCCCn1c(NS(=O)(=O)c2ccc(C)cc2)c(C(=O)OCC)c2nc3ccccc3nc21 | -4.9%
11 | CCC(=O)Nc1c(C#N)c2nc3ccccc3nc2n1C1CCCCC1 | 0.26%
12 | C=CCn1c(NC(=O)c2ccc(Br)o2)c(S(=O)(=O)c2ccccc2)c2nc3ccccc3nc21 | 21.1%
13 | Nc1c(S(=O)(=O)c2ccccc2)c2nc3ccccc3nc2n1C1CC1 | 0.22%
14 | CCCCCn1c(NC(=O)c2ccco2)c(S(=O)(=O)c2ccc(C)cc2)c2nc3ccccc3nc21 | -3.82%
15 | CCOC(=O)c1c(C(=O)OCC)c(C)n(Cc2cc(OC)c(OC)c(OC)c2)c1C | -2.04%
16 | COc1ccc(C(=O)N/N=C/c2c(C)nn(-c3ccccc3)c2OC)cc1 | -1.74%
17 | CCn1c(SCC(=O)NCc2ccccc2)nnc1C(CO)NC(=O)c1ccccc1 (configuration not stated) | -10.3%
18 | CCC(=O)c1ccc(N2CCN(C(=O)Cc3ccccc3)CC2)c(F)c1 | 18.2%
19 | CCOC(=O)c1c(N)nn(C(C)=O)c1-c1ccccc1 | -5.98%
20 | Cc1ccccc1OCC(=O)Nc1nnc(COc2ccccc2)s1 | -8.87%
21 | CCCCn1c(SCC(=O)Nc2nnc(CC)s2)nc2ccccc2c1=O | -4.64%
22 | O=C(N/N=C\c1ccc(Cl)s1)c1ccc(Cn2cccn2)o1 | -13.9%
23 | C=C(C)c1cccc(C(C)(C)NC(=O)NCCCN2CCCC2=O)c1 | -0.97%

Row | SMILES | inhibition
24 | Cc1noc(C)c1CSCC(=O)N1CCN(c2ccc([N+](=O)[O-])cc2)CC1 | 2.46%
25 | Cc1ccc(S(=O)(=O)c2c(N)n(CCCO)c3nc4ccccc4nc23)cc1 | 0.68%
26 | CCCCn1c(NC(=O)c2ccc(Br)o2)c(S(=O)(=O)c2ccccc2)c2nc3ccccc3nc21 | -28%
27 | CCc1ccc(C(=O)/C=C/c2ccc([N+](=O)[O-])o2)cc1 | -7.72%
28 | O=[N+]([O-])c1ccc(/C=[N+](\[O-])[C@@H]2CCCC[C@@H]2/[N+]([O-])=C/c2ccc([N+](=O)[O-])o2)o1 | 7.15%
29 | O=c1oc2cc(S(=O)(=O)NCCCO)ccc2c2ccc(S(=O)(=O)NCCCO)cc12 | 0.32%
30 | O=C(Nc1ccccc1)c1cc2ccccc2o1 | 21.6%
31 | Cc1cccc(NC(=O)c2cc3ccccc3o2)c1 | -8.7%
32 | COc1ccc(Nc2cc(Nc3cc(OC)c(OC)c(OC)c3)ncn2)cc1 | 10.6%
33 | Cc1ccc(NC(=O)CS(=O)CC(=O)Nc2ccc(N3CCOCC3)cc2)cc1Cl (configuration not stated) | 12.6%
34 | CC(C(=O)c1ccc(-c2ccccc2)cc1)[n+]1cccc(C(N)=O)c1 (configuration not stated) | 5.49%
35 | CC(C(=O)c1ccc(Br)cc1)[n+]1cccc(NC(=O)c2ccccc2)c1 (configuration not stated) | 4.99%
36 | CC(=O)C1=C(C)OC(N)=C(C#N)C1c1cccnc1 (configuration not stated) | -13.9%
37 | CCOC(=O)C1=C(c2ccccc2)OC(N)=C(C#N)C1c1cccnc1 (configuration not stated) | 9.75%
38 | CCC(C)(C)n1nnnc1C(c1cc2cc(C)cc(C)c2[nH]c1=O)N1CCN(C(=O)c2ccco2)CC1 (configuration not stated) | 8.8%
39 | COc1ccccc1C1/C(=C(\O)c2ccc3c(c2)OCCO3)C(=O)C(=O)N1CCCn1ccnc1 (configuration not stated) | 5.32%
40 | O=c1oc2ccccc2c(O)c1Cc1cc(Cl)c2cccnc2c1O | 10.9%
41 | CCOC(=O)N1CCN(Cc2ccc(O)c3ncccc23)CC1 | 1.82%
42 | CCOC(=O)N1CCN(Cc2ccccc2Cl)CC1 | -4.15%
43 | CN1CCN(Cc2cc(Cl)c3cccnc3c2OC(=O)c2cccs2)CC1 | -8.42%
44 | O=c1c(CN2CCN(c3ccccn3)CC2)coc2ccccc12 | -1.82%
45 | COCc1cc(CN2CCN(C)CC2)c(O)c2ncccc12 | 4.48%
46 | COc1ccc2nc(N(CCN(C)C)C(=O)c3ccc(C(=O)c4ccccc4)cc3)sc2c1 | -16%

Row | SMILES | inhibition
47 | Cc1ccccc1CSCC(Nc1ccc(C(=O)O)cc1[N+](=O)[O-])C(=O)O (configuration not stated) | -0.8%
48 | CCc1nnc(NS(=O)(=O)c2ccc(N3C(=O)C4CC=C(Cl)CC4C3=O)cc2)s1 (configuration not stated) | 5.39%
49 | COc1ccc2nc(NCc3ccccc3)[nH]c2c1 | 18.6%
50 | c1ccc(CNc2nc3ccccc3[nH]2)cc1 | -2.74%
51 | Cc1cc([N+](=O)[O-])nn1CC(=O)N1CCOCC1 | 12.6%
52 | Fc1ccc(C[n+]2c(-c3ccccc3)cc(-c3ccccc3)cc2-c2ccccc2)cc1 | 11.1%
53 | Cc1ccc(-c2cc(-c3ccccc3)cc(-c3ccccc3)[n+]2-c2ccccc2)cc1 | 20.6%
54 | c1ccc(-c2cc(-c3ccccc3)[n+](-c3ccccc3)c(-c3ccccc3)c2)cc1 | 19.1%
55 | Clc1ccc(C[n+]2c(-c3ccccc3)cc(-c3ccccc3)cc2-c2ccccc2)cc1 | 16.5%
56 | CCC1CCCCN1C(=O)c1cc(COc2ccc(-n3cncn3)cc2)on1 (configuration not stated) | -7.8%
57 | CN(c1ccccc1C(=O)Nc1ccc(S(=O)(=O)N2CCCC2)cc1)S(C)(=O)=O | 9.12%
58 | Cc1ccsc1/C=C(\C#N)C(=O)NCc1cccnc1 | -18.9%
59 | CCOc1ccccc1NC(=O)c1oc2ccccc2c1NC(=O)C1CCCO1 (configuration not stated) | 0.28%
60 | CCOC(=O)C1(Cc2cccc(F)c2)CCN(CC(O)CO)CC1 (configuration not stated) | 1.5%
61 | CCOC(=O)C1CCN(Cc2cc(C(C)(C)C)c(O)c(C(C)(C)C)c2)CC1 | -7.6%
62 | COc1ccc(OC)c(/C=N/NC(=O)c2[nH]ncc2Br)c1 | -1.03%
63 | COc1ccc(/C=N/NC(=O)c2[nH]ncc2Br)c(OC)c1 | 4.69%
64 | CC(=O)c1ccc(NC(=S)NCc2ccc(Cl)cc2Cl)cc1 | -6.96%
65 | CCn1c(=S)sc2c(=O)n(CC(=O)Nc3ccc(Cl)cc3)c(C)nc21 | 1.24%
66 | O=C(CN1CC[n+]2c(-c3ccccc3)csc21)c1ccc(Br)cc1 | 7.36%
67 | O=C(CN1CC[n+]2c(-c3cccs3)csc21)c1ccc(Br)cc1 | -5.14%
68 | C/C(=N/Oc1nc(C)cc(C)n1)c1ccccc1 | -15.4%
69 | Cc1c(C)[n+](=O)c(-c2ccc(Br)cc2)c(C)n1[O-] | 4.2%

Row | SMILES | inhibition
70 | CC[n+]1c(/C=C/c2ccc(N(C)C)cc2)ccc2ccccc21 | 1.34%
71 | C[n+]1c(/C=C/c2ccc(O)cc2)ccc2ccccc21 | 10.8%
72 | Cc1cc(/C=C2\SC(=O)NC2=O)c(C)n1-c1ccc(N(C)C)cc1 | -4.88%
73 | Cc1cc(/C=N/O)c(C)n1-c1ccccc1 | -9.52%
74 | CC1(C)CC(=O)C(C(=O)Cc2ccccc2[N+](=O)[O-])C(=O)C1 | 2.13%
75 | COc1ccc(Nc2nc(N)c3ccccc3n2)c(OC)c1 | 4.67%
76 | COc1ccc(Cl)cc1Nc1nc(N)c2ccccc2n1 | 2.43%
77 | CCOc1ccc(Nc2ncnc(N)n2)cc1 | 20.7%
78 | CCOc1ccc(Nc2nc(N)c([N+](=O)[O-])c(NCc3ccccc3)n2)cc1 | -9.51%
79 | Nc1nc(Nc2ccc(Cl)cc2)n[nH]1 | 1.12%
80 | COc1ccc(Nc2nc(C)c3ccccc3n2)cc1 | 1.01%
81 | COc1cc2nc(Nc3ccc(C)c(C)c3)nc(N)c2cc1OC | -4.96%
82 | COc1cc2nc(Nc3ccc(C)c(Cl)c3)nc(N)c2cc1OC | 5.86%
83 | CCOC(=O)CSc1nnc2n1C(C)(C)Cc1ccccc1-2 | 11.2%
84 | Cc1cc2n(n1)C(c1ccco1)Nc1ccccc1-2 (configuration not stated) | -1.68%
85 | COc1cc2ncnc(NCc3ccc(C)o3)c2cc1OC | 1.27%
86 | CCOC(=O)N/N=C/c1ccccc1OCc1ccc(Cl)cc1 | 2.12%
87 | O=c1[nH]c(C2CCCN(S(=O)(=O)c3ccccc3F)C2)nc2c1nnn2Cc1ccccc1Cl (configuration not stated) | 0.52%
88 | CCN(CC)CC(=O)Nn1c(C)nc2c(ncn2-c2ccccc2)c1=O | 2.92%
89 | CCCN(CCC)CC(=O)NCC1(c2ccccc2)CCOCC1 | 5.98%
90 | CCOc1ccccc1NC(=O)c1cc(-c2cc(OC)c(OC)c(OC)c2)nc2ccccc12 | 6.2%
91 | CC(=O)Nc1ccc(NC(=O)[C@H](C)NC(=O)c2ccco2)cc1 | 2.64%
92 | CCOC(=O)c1oc2ccccc2c1COC(=O)CNC(=O)c1ccccc1OC | -8.98%
